Experimental data from PubChem BioAssay (NCI).
The panel holds about 79,000 compounds, 15% with a hit somewhere; the sample as a whole holds those more often. A number with no mark means an inactive call. Active and inactive are the calls of the source. Cut-off read from the data, not from the text of the source: active = growth inhibition above about 70%; inactive = the rest.

assay: NCI Yeast Anticancer Drug Screen. Data for the cln2 rad14 strain (AID 165);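 note: 0% = growth equal to vehicle treated cultures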; details: S. cerevisiae cln2 rad14 strain, at 50.0 µM, hits give high values
In short: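 Yeast carrying cln2 and rad14 alterations (cell cycle control and DNA damage repair) were exposed to compounds. Growth inhibition was measured against vehicle-treated controls.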

SMILES	growth inhibition
Cc1ccccc1Sc1ccccc1[N+](=O)[O-]	11.1%
Nc1nc(-c2ccc3c(c2)Sc2ccccc2O3)cs1	78.1% (active)
CC(C)(C)C1CCC2c3c([nH]c4ccccc34)C3C(=O)N(c4ccc(C(=O)O)cc4)C(=O)C3C2C1 (stereo not given)	99.4% (active)
CCC[CH2][Sn]([CH2]CCC)([O]N(C)C(=O)c1ccc(Br)cc1)[O]N(C)C(=O)c1ccc(Br)cc1	90.7% (active)
COC(=O)c1ccc([N+](=O)[O-])o1	23.2%
O=C(OC1=C(Br)C(=O)c2ccccc2C1=O)c1ccccc1	-17%
O=C(O)C/C(=C\c1ccco1)C(=O)O	38%
N#C/C(=C/c1ccc([N+](=O)[O-])o1)c1ccccc1	32.8%
CCN(CC)CCOc1ccc(C=C2c3ccccc3-c3ccccc32)cc1	99.1% (active)
Nc1ncnc(N2CCOCC2)c1N	83.8% (active)
Cc1cc(Cl)ccc1N1C(=O)C(=O)C(c2nc3ccccc3o2)C(=O)C1=O	79.9% (active)
Cc1nc2c(Cl)nc(Cl)nc2s1	95.5% (active)
CC1=NOC(=O)/C1=C/c1ccc(Cl)c(Cl)c1	2.1%
CN(CCC(=O)/C(=C\c1ccc(Cl)cc1)c1ccccc1)Cc1ccccc1	98.5% (active)
C(=N\N=C\c1ccc2c(c1)OCO2)/c1ccc2c(c1)OCO2	75.9% (active)
Clc1ccc(CSc2ncnc3c2ncn3C2CCCCO2)cc1 (stereo not given)	94.3% (active)
CC(=O)OC/C=C/CCCOC(C)=O	77.9% (active)
CCCCCCCCCCOC(=O)c1cccnc1	-1.4%
Cc1ccc2c(c1)C1(SCC(=O)N1c1ccc(Cl)cc1)C(=O)N2 (stereo not given)	20.8%
Oc1ccc(C2CCc3ccccc32)cc1 (stereo not given)	99.3% (active)

SMILES	growth inhibition
[O-][N+]1=C2CCC/C(=N/O)C2(O)C2CCCCC21N1CCOCC1 (stereo not given)	25.5%
CCCCN(c1ccccc1)c1ncnc2c1ncn2C	74.2% (active)
Cc1cc(C)nc(/C=C/c2ccccc2)c1	94.1% (active)
CCCCN(C)N=Nc1c(C(N)=O)n[nH]c1C(C)C	1.15%
O=C1C(Cl)=C(Cl)C(=O)C2=C1CC(Cl)C(Cl)C2 (stereo not given)	99% (active)
O=C1Oc2ccccc2C(=O)/C1=C/N1C(=O)/C(=C/c2ccc3c(c2)OCO3)SC1=S	70.5% (active)
O=C(/C=C/c1ccc(O)cc1)c1cc(Cl)ccc1O	94.2% (active)
CCCC(C(=O)OCCNC1CCCCC1)c1ccccc1 (stereo not given)	35.1%
c1ccc2cc3c(cc2c1)Nc1c2ccccc2nc2cccc-3c12	56.5%
CCCC1CCCC1(CC(=O)c1ccccc1)C(=O)O (stereo not given)	82.3% (active)
COc1ccc(CCN2C(=O)C(=O)N(C3CCCCC3)C2=O)cc1OC	12.8%
COC(C(=O)O)c1ccccc1 (stereo not given)	-1.95%
CCCCCCCCC(=O)NCCCNCCCNC(=O)CCCCCCCC	92.2% (active)
C[Si](C)(CCC(=O)O)O[Si](C)(C)CCC(=O)O	98.2% (active)
Cc1c2cc[n+](C)cc2c(C)c2c1[nH]c1ccc(Cl)cc12	92.1% (active)
O=[N+]([O-])c1ccc(C2=Nn3c(nnc3-c3ccc(Cl)cc3)SC2)o1	65.5%
CCCCCCCCCCN(CCCCCCCCCC)CC(O)c1cc(-c2ccccc2)nc2ccccc12 (stereo not given)	-18.1%
O=C(c1ccccc1)C(c1ccccc1)C1(O)C(=O)Nc2c(Cl)cc(Cl)cc21 (stereo not given)	87% (active)
COC(=S)S	-45.5%
CC/C(=C(\CC)c1ccc(O)c(CN(CC)CC)c1)c1ccc(OC)cc1	99.5% (active)

assay: NCI Yeast Anticancer Drug Screen. Data for the bub3 strain (AID 167); details: S. cerevisiae bub3 mutant strain, at 5.0 µM (retest, dose inferred, filed as 0.5), hits give high values
In short: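 Compounds were applied to a genetically altered yeast strain carrying a cell-cycle control defect. Growth inhibition was scored against vehicle-treated controls.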

SMILES	growth inhibition
Cc1ccccc1Sc1ccccc1[N+](=O)[O-]	-1%
Nc1nc(-c2ccc3c(c2)Sc2ccccc2O3)cs1	11%
CC(C)(C)C1CCC2c3c([nH]c4ccccc34)C3C(=O)N(c4ccc(C(=O)O)cc4)C(=O)C3C2C1 (stereo not given)	74% (active)
CCC[CH2][Sn]([CH2]CCC)([O]N(C)C(=O)c1ccc(Br)cc1)[O]N(C)C(=O)c1ccc(Br)cc1	37%
COC(=O)c1ccc([N+](=O)[O-])o1	0%
O=C(OC1=C(Br)C(=O)c2ccccc2C1=O)c1ccccc1	12%
O=C(O)C/C(=C\c1ccco1)C(=O)O	-8%
N#C/C(=C/c1ccc([N+](=O)[O-])o1)c1ccccc1	-4%
CCN(CC)CCOc1ccc(C=C2c3ccccc3-c3ccccc32)cc1	99% (active)
Nc1ncnc(N2CCOCC2)c1N	-3%
Cc1cc(Cl)ccc1N1C(=O)C(=O)C(c2nc3ccccc3o2)C(=O)C1=O	22%
Cc1nc2c(Cl)nc(Cl)nc2s1	15%
CC1=NOC(=O)/C1=C/c1ccc(Cl)c(Cl)c1	-3%
CN(CCC(=O)/C(=C\c1ccc(Cl)cc1)c1ccccc1)Cc1ccccc1	97% (active)
C(=N\N=C\c1ccc2c(c1)OCO2)/c1ccc2c(c1)OCO2	3%
Clc1ccc(CSc2ncnc3c2ncn3C2CCCCO2)cc1 (stereo not given)	-15%
CC(=O)OC/C=C/CCCOC(C)=O	17%
CCCCCCCCCCOC(=O)c1cccnc1	8%
Cc1ccc2c(c1)C1(SCC(=O)N1c1ccc(Cl)cc1)C(=O)N2 (stereo not given)	4%
Oc1ccc(C2CCc3ccccc32)cc1 (stereo not given)	-28%

SMILES	growth inhibition
[O-][N+]1=C2CCC/C(=N/O)C2(O)C2CCCCC21N1CCOCC1 (stereo not given)	22%
CCCCN(c1ccccc1)c1ncnc2c1ncn2C	6%
Cc1cc(C)nc(/C=C/c2ccccc2)c1	18%
CCCCN(C)N=Nc1c(C(N)=O)n[nH]c1C(C)C	-4%
O=C1C(Cl)=C(Cl)C(=O)C2=C1CC(Cl)C(Cl)C2 (stereo not given)	96% (active)
O=C1Oc2ccccc2C(=O)/C1=C/N1C(=O)/C(=C/c2ccc3c(c2)OCO3)SC1=S	31%
O=C(/C=C/c1ccc(O)cc1)c1cc(Cl)ccc1O	4%
CCCC(C(=O)OCCNC1CCCCC1)c1ccccc1 (stereo not given)	-4%
c1ccc2cc3c(cc2c1)Nc1c2ccccc2nc2cccc-3c12	15%
CCCC1CCCC1(CC(=O)c1ccccc1)C(=O)O (stereo not given)	63%
COc1ccc(CCN2C(=O)C(=O)N(C3CCCCC3)C2=O)cc1OC	-2%
COC(C(=O)O)c1ccccc1 (stereo not given)	-2%
CCCCCCCCC(=O)NCCCNCCCNC(=O)CCCCCCCC	-28%
C[Si](C)(CCC(=O)O)O[Si](C)(C)CCC(=O)O	-9%
Cc1c2cc[n+](C)cc2c(C)c2c1[nH]c1ccc(Cl)cc12	42%
O=[N+]([O-])c1ccc(C2=Nn3c(nnc3-c3ccc(Cl)cc3)SC2)o1	12%
CCCCCCCCCCN(CCCCCCCCCC)CC(O)c1cc(-c2ccccc2)nc2ccccc12 (stereo not given)	0%
O=C(c1ccccc1)C(c1ccccc1)C1(O)C(=O)Nc2c(Cl)cc(Cl)cc21 (stereo not given)	-5%
COC(=S)S	-3%
CC/C(=C(\CC)c1ccc(O)c(CN(CC)CC)c1)c1ccc(OC)cc1	0%
